Compound activity (PubChem BioAssay)
HttQ103 aggreg: mutant huntingtin aggregation inhibition | PC12 HttQ103-GFP aggregates, Acumen cytometry, 40 h | Potency, µM (series often up to 46.1 µM), for inactives: at the top dose activity change, negative = inhibition, actives largely listed as inhibitors | hit rate 1.1% among 220,000 | AID 1688; also: potency is read from the fitted curve at half-maximal effect; % is scaled to controls: 0 for no effect and ±100 for the full control effect; nearly all actives have a fitted effect of over 60% in size
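PC12 cells with ecdysone-inducible HTT exon1 Q103-GFP, induced by 100 nM tebufenozide, given compounds in a concentration series. GFP aggregates (1–25 um, 6 SD above background) counted in lysates by laser-scanning cytometry, 488 nm excitation.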
JMJD2E inh: JMJD2E (human) inhibition | AID 2147 | Potency, µM (top dose mostly 57.1 µM), without a hit: at the top dose activity change, negative = inhibition, most hits filed as inhibitors | hit rate 1.6% among 230,000 | B2RXH2 | JMJD2E catalytic domain, FDH-coupled NADH fluorescence (FDH is formaldehyde dehydrogenase);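 also: potency is read from the fitted curve at half-maximal effect; 0% = wells with enzyme and -100% = buffer wells without enzyme; nearly all actives have a fitted effect of over 50% in size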
Target sequence (B2RXH2 1-337 limits assumed): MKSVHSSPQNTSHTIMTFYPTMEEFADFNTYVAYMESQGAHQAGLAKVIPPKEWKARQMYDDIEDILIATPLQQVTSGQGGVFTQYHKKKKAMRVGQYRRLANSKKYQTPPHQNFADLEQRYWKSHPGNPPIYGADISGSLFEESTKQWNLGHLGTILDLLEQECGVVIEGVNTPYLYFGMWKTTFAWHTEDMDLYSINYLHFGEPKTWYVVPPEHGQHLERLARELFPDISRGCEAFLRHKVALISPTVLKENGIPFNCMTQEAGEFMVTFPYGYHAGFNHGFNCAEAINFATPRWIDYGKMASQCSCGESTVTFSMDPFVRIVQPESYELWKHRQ
TexasRed fluor: alters Texas Red total fluorescence, flagging assay interference; TRb/SRC2 Texas Red total fluorescence interference; Potency, µM (doses to about 106 µM), for inactives: at the highest dose fluorescence change, negative = quenching; hit rate 0.29% among 280,000; active = well fitted curve in either direction with a large enough effect; inconclusive = small, poorly fitted or top-dose-only effect; also: potency is read from the fitted curve at half-maximal effect; % is scaled to controls: 0 for no effect and ±100 for the full control effect
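Human TRb ligand-binding domain at 0.6 uM with 20 nM Texas Red SRC2 peptide in Tris buffer containing 1 uM T3 and 5% DMSO, incubated with compound 5 h at ambient temperature. Total fluorescence (555/632 nm) calculated as parallel + 2 × perpendicular.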
FBPA coupling cs: inhibits coupling enzyme system, counter-screen for aldolase hits | coupling enzyme system counterscreen, AmpLite Red fluorescence | activity change, negative = inhibition, % at 58.2 µM, hits read low | hit rate 0.67% among 290,000 | AID 2472; in the data active = activity change below about -30%; also: % is scaled to controls: 0 for no effect and ±100 for the full control effect
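Final compound at 57.5 uM, incubated 10 min at RT with coupling enzyme reagent (glyceraldehyde-3-phosphate), then 20 min with substrate and AmpLite Red detection. Fluorescence read at 525/598 nm; tests interference with the coupling assay, not aldolase inhibition.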
HTT ATP protect: protects HTT-Q103 PC12 cells, measured by ATP | hit rate 0.14% among 230,000 | Potency, µM (doses to about 56.4 µM), for inactives: cytoprotection (ATP increase), usual class: activators | AID 1471 | PC12 HTT-Q103 induced, cytoprotection, ATP luminescence, 40 h; also: potency is read from the fitted curve at half-maximal effect; % of control where 0% means no effect; nearly all actives have a fitted effect of over 45% in size
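Stable PC12 Q103-GFP cells in serum-supplemented, phenol red-free DMEM; induction by tebufenozide at 100 nM final; compound dose series; cell viability quantified luminescently from ATP.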
TRb-SRC2 inh: disrupts binding of human TR beta to SRC2; P10828; TRbeta-SRC2 peptide binding, fluorescence polarization; receptor liganded with 1 µM T3; Potency, µM (doses to about 106 µM), for the others: at the top dose activity change, negative = inhibition, usual class: inhibitors; hit rate 0.065% among 280,000;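 also: potency is read from the fitted curve at half-maximal effect; plate controls were bound peptide for no effect and peptide without receptor for full effect; nearly all actives have a fitted effect of over 50% in size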
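Fluorescence polarization of 20 nM Texas Red SRC2 peptide (20-aa NR interaction domain) bound to 0.6 uM human TRb ligand-binding domain, with 1 uM T3, after 5 hr at ambient temperature; inhibition seen as decreased polarization.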
* hit, by the source's call; ? = inconclusive; / = not tested or not shown; [ ] = remark or other dose. Sampled rows, rich in hits. Any-hit rate of the full collection: about 2%. Unless noted, calls follow the shape of the dose curve; as a rule, active = well fitted curve in the direction sought with a large enough effect; inconclusive = small, poorly fitted or top-dose-only effect, or another doubt; inactive = no such curve, though single readings can be large; an effect the other way counts as inactive or inconclusive.

SMILES	HttQ103 aggreg	JMJD2E inh	TexasRed fluor	FBPA coupling cs	HTT ATP protect	TRb-SRC2 inh
CCCCCCCCCCCCCC(=O)OC	/	/	2%[201 µM]	/	/	-4%[201 µM]
CN(C)[C@@H]1C(=O)C(C(=O)NCN2CCCC2)=C(O)[C@@]2(O)C(=O)C3=C(O)c4c(O)cccc4[C@@](C)(O)C3CC12 (some centres undefined)	-18%	?	?	-39*	/	-18%
O=c1cc(-c2ccccc2O)oc2c(O)c(O)ccc12	/	11µM*	-9%	-56*	-28%[1.9 µM]	3%
O=[N+]([O-])c1ccc(O)c(/C=N/NC2=NS(=O)(=O)c3ccccc32)c1	?	22µM*	-8%	14	-4%[10 µM]	-4%
Cc1ccc(O)c(C(=O)c2cnn(C(=O)COc3ccc(Cl)cc3)c2)c1	5.6µM*	6%	0%	2	2%[10 µM]	2%
COc1ccc(F)cc1CSc1nnnn1-c1ccc(O)cc1	/	/	/	5	/	/
CN1CCN(Cc2c(O)ccc3occ(C(=O)c4ccccc4)c23)CC1	-5%	4%	-2%	0	2%[10 µM]	7%
C(=N\Nc1nc2ccccc2[nH]1)/c1cccc2cccnc12	-35%[9.22 µM]	25µM*	-10%	-7	-76%[10 µM]	-1%
O=C(O)CCN1CC2([N+](=O)[O-])C=CC(=O)C([N+](=O)[O-])(C1)C2CC(=O)c1ccccc1 (centres undefined)	13%	5%	-5%	-52*	/	-5%
O=c1c2cc(N3CCOCC3)ccc2[nH]c(=S)n1Cc1ccccn1	-2%	?	-11%	-41*	-16%	-4%
C#CCCCCCCC#CCN(C)C	2%	16µM*	5%	4	/	-1%
COc1ccccc1-c1nnc(SCC(=O)Nc2c(Cl)cccc2Cl)o1	-16%	3%	0%	5	-17%[10 µM]	4%
O=C(O)c1ccc2c(c1)C1C=CCC1C(c1ccncc1)N2 (centres undefined)	-27%[9.22 µM]	14µM*	-8%	-31*	18%[10 µM]	6%
S=c1cnc2ccccc2[nH]1	-4%[9.22 µM]	11µM*	-1%	4	-3%	7%
Cc1ccc(CNC(=O)CCS(=O)(=O)c2ccc(Br)cc2)cc1	11%	11µM*	1%	5	-39%	-4%
COc1cccc2c1nc(C)c1cc(C)oc12	-25%	?	-3%	5	-8%	-22%
Cc1oc(-c2ccccc2Cl)nc1CN1CCCCC1c1cccnc1 (centres undefined)	3%[9.22 µM]	22µM*	0%	-3	2%[10 µM]	0%
C[N+](C)(C)c1ccc([C@H](N)C(=O)O)cc1	/	/	/	/	-7%[10 µM]	/
NC(N)=NNC(=O)C(=O)O	/	/	/	/	-2%[10 µM]	/
COc1cccc2c1C(=O)c1c(O)c3c(c(O)c1C2=O)C[C@](O)(C(C)=O)C[C@H]3O[C@@H]1C[C@H](N)[C@H](O)[C@H](C)O1	/	-3%[25.5 µM]	14µM*[fluorescent]	-9	-47%[40.3 µM]	13µM*
CCOc1ccc(NCC(=O)N/N=C/C=C/c2ccccc2)cc1	17%	-12%	1%	-2	0%[10 µM]	-14%
CC(=O)N1CCOc2cc(S(=O)(=O)Nc3cccc(C(F)(F)F)c3)c(Cl)cc21	/	/	5%	/	/	-3%
O=S(=O)(Nc1ccc2c(c1)OCCO2)c1ccc(F)c(F)c1	/	/	/	0	/	/
CCOc1c(Cl)cc(CNc2ccc(N3CCCC3)cc2)cc1OC	-14%	8.9µM*	11%	-30	8%[10 µM]	?
O=C(CNC(=O)C1COc2ccccc2O1)N/N=C\c1cccc(O)c1 (centres undefined)	-5%	-5%	-4%	0	13%[10 µM]	7%
N#CCCN1CCN(C(=S)c2ccc(-c3ccc(Cl)cc3)o2)CC1	-8%	13µM*	-3%	-10	-12%	-2%
CO/N=C(/C(=O)N[C@@H]1C(=O)N2C(C(=O)O)=C(CSc3nnnn3C)CS[C@H]12)c1csc(N)n1	-5%	/	/	/	-14%	/
COc1ccccc1CNC(=O)C1CCN(c2nc3ccc(Cl)cc3[nH]2)CC1	/	/	-2%	/	/	-5%
Nc1cccc(OCc2nc(N)nc(N)c2-c2ccc(Cl)cc2)c1	/	/	/	/	14%[10 µM]	/
CCN1C(=O)C2(C(C#N)=C(N)Oc3c2c(C)nn3-c2ccccc2)c2ccccc21 (centres undefined)	23%	-15%	-5%	-45*	2%	-7%
